Source: PMC11062922 (Nature Chemical Biology, 2023)
Like-named read-outs stand apart in the source and are kept apart here.

Columns and labels:
[1] = tested on: PIM2; set-up: species or system human, MV4-11 + K-562 + COLO205 + SK-N-BE2 + OVCAR-8; conditions: read-out: apparent Kd, n = 1
[2] = tested on: PIK3CB; set-up: species or system human, MV4-11 + K-562 + COLO205 + SK-N-BE2 + OVCAR-8; conditions: read-out: apparent Kd; compound concentrations: 100 nM and 1000 nM (sheet 'Samples'), CATDS: 1; n = 1

SMILES: COc1cc(Nc2nccc(N3CCC(NC(=O)Nc4cc(C)ccc4C)C3)n2)cc(OC)c1OC (stereo not drawn) [GSK1379762_KCGS]
- potency estimated from few doses ([1]; compound concentrations: 100 nM and 1000 nM (sheet 'Samples'), CATDS: 1): 1940 nM

SMILES: O=C1Nc2ccc(I)cc2C1=Cc1cc(Br)c(O)c(Br)c1 [GW305074X_KCGS]
- potency estimated from few doses ([1]; compound concentrations:100 nM and 1000 nM (sheet 'Samples')): 2090 nM

SMILES: Cc1nn2c(=O)cc(N3CCO[C@H](C)C3)nc2n1Cc1cccc(Cl)c1Cl [GSK2373693A]
- potency estimated from few doses [2]: 11.8 nM
